Bioassay records as filed in PubChem.
mHTT-CaM PPI inh: mutant huntingtin-calmodulin interaction inhibitors – biochemical, AlphaScreen, primary screen; P42858; AlphaScreen His-mHTT/GST-CaM binding, luminescence; inhibition, % at 15 µM; actives 3.6% (n = 190,000); AID 1671202, 2021;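 also: 0% = both proteins with DMSO and 100% = one protein alone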
Pf apPOL block: Pf-apPOL inhibitors, biochemical, fluorescence; Plasmodium falciparum apicoplast DNA polymerase (apPOL); Recombinant Pf-apPOL, molecular beacon fluorescence, 1.5 h; inhibition, % at 10 µM; actives 0.25% (n = 210,000); AID 1794808, 2022
* hit, by the source's call. Compounds with a hit are over-represented: about 3.5% of the library has one in this group of screens. Rule as the data show it: active = inhibition above about 50%; inactive = the rest.

For COc1ccccc1N1CCN(C(=O)c2ccncc2)CC1 the results were mHTT-CaM PPI inh -7 and Pf apPOL block -3.
`Cc1cc(C)cc(-n2nnc(C(=O)NCCc3ccc(Cl)cc3)c2N)c1` gave mHTT-CaM PPI inh -4 and Pf apPOL block -2.
`O=C(Nc1nccs1)c1ccc2c(c1)OCO2` gave mHTT-CaM PPI inh -4 and Pf apPOL block -11.
`CCc1ccccc1S(=O)(=O)N1CCC(c2nc(C(=O)N3CCCC3)c(C)o2)CC1` gave mHTT-CaM PPI inh 11 and Pf apPOL block -6.
CCC(CO)NCC(O)Cn1c(C)c(C)c2ccccc21 (stereo unspecified) was read as mHTT-CaM PPI inh 7 and Pf apPOL block 11.
Screening O=C(c1ccc(Cl)c(Cl)c1)N1CCC(=O)N([C@H](COCc2ccccc2)Cc2ccccc2)CC1 returned mHTT-CaM PPI inh 100* and Pf apPOL block -4.
O=C(Sc1n[nH]c(=O)[nH]c1=O)c1cccc(Br)c1 was read as mHTT-CaM PPI inh 4 and Pf apPOL block -5.
`CCCCOc1ccc(-c2csc(N)n2)cc1[N+](=O)[O-]` gave mHTT-CaM PPI inh 22 and Pf apPOL block 3.
Cc1ccc(C)c(N2CCN(C(=O)CCCN3C(=O)CCn4nc(C)cc43)CC2)c1 was read as mHTT-CaM PPI inh 27 and Pf apPOL block -3.
`Cc1cccc(NC(=O)CN(C)S(=O)(=O)c2ccc(Br)s2)c1C` gave mHTT-CaM PPI inh 0 and Pf apPOL block -1.
CC(=O)Nc1nc(-c2ccc(C)cc2)c(-c2ccccc2)s1 was read as mHTT-CaM PPI inh 34 and Pf apPOL block 0.
Cc1ccc(S(=O)(=O)N2CCCN(c3nccc(C(F)(F)F)n3)CC2)cc1 was read as Pf apPOL block -9.
`O=C(NCCN1CCCC1)C1CCN(S(=O)(=O)N2CCC3(CC2)OCCO3)CC1` gave mHTT-CaM PPI inh 1 and Pf apPOL block -14.
COc1ccc(C2C(=C(O)c3ccc([N+](=O)[O-])cc3)C(=O)C(=O)N2CCO)cc1OC (stereo unspecified) was read as mHTT-CaM PPI inh 1 and Pf apPOL block 2.
`O=[N+]([O-])c1ccccc1S(=O)(=O)Nc1ccc(Nc2ccccc2)cc1` gave mHTT-CaM PPI inh 90* and Pf apPOL block -6.
Cc1ccc2c(c1)c1cccc3c1n2CCN3CCC(N)=O was read as mHTT-CaM PPI inh 69* and Pf apPOL block -4.
Screening Cc1cc(C)cc(NC(=O)O[C@H]2CCC23CCCCC3)c1 returned mHTT-CaM PPI inh -55 and Pf apPOL block -4.
Screening O=C(Nc1ccc([N+](=O)[O-])cc1)c1ncn[nH]1 returned mHTT-CaM PPI inh 88* and Pf apPOL block -3.
Cc1cccc2nnc(N3CCN(C(=O)c4ccc(F)cc4)CC3)n12 was read as mHTT-CaM PPI inh -7 and Pf apPOL block 1.
For CCn1c(SCC(=O)Nc2ccc(OC)cc2)nnc1-c1ccncc1 the results were mHTT-CaM PPI inh 6 and Pf apPOL block -9.
For N#Cc1ccccc1Nc1sc(C(=O)c2ccccc2)c(N)c1C(N)=O the results were mHTT-CaM PPI inh 10 and Pf apPOL block 0.
`O=C(NCc1ccc(F)cc1)c1ccc(N2CCN(c3ccccn3)CC2)c([N+](=O)[O-])c1` gave mHTT-CaM PPI inh 59* and Pf apPOL block -2.
`Cn1cnc2ccc(-c3noc(Cc4cccs4)n3)cc21` gave mHTT-CaM PPI inh 9 and Pf apPOL block 0.
`CC(C)NC(=O)N1CCCC(c2cccc(C(=O)N3CCC4(CC3)OCCO4)c2)C1` (stereo unspecified) gave mHTT-CaM PPI inh -1 and Pf apPOL block -3.
`O=C(CCCOc1ccc(Cl)cc1)Nc1nccs1` gave mHTT-CaM PPI inh -4 and Pf apPOL block 52*.
`COc1ccc(C2=C([N+](=O)[O-])C(=CN3CCCCC3)N=C2)cc1` gave Pf apPOL block -5.
`N#Cc1cccnc1N1CCN(c2ccccc2)CC1` gave mHTT-CaM PPI inh -14 and Pf apPOL block -2.
Screening CC1=NN(c2ccccc2)C(=O)/C1=C/c1cc(Cl)c(O)c(Cl)c1 returned mHTT-CaM PPI inh 64* and Pf apPOL block -9.
For Cc1sc(-c2ccn[nH]2)cc1NC(=O)C1CCCCC1 the results were mHTT-CaM PPI inh -4 and Pf apPOL block -3.
For Cc1ccccc1N1CCN(Cc2cc3c(cc2[N+](=O)[O-])OCO3)CC1 the results were mHTT-CaM PPI inh 19 and Pf apPOL block 3.
Screening O=C(c1c[nH]c2ccccc12)N1CCC2(CC1)NC(=O)N(Cc1ccccc1Cl)C2=O returned mHTT-CaM PPI inh 98* and Pf apPOL block -7.
`N#Cc1cc(C#N)c(SCc2ccc([N+](=O)[O-])cc2)nc1N` gave mHTT-CaM PPI inh 7 and Pf apPOL block -7.
N#CC1=C(N)Oc2n[nH]c(-c3cccc([N+](=O)[O-])c3)c2C1c1ccc(O)cc1 (stereo unspecified) was read as mHTT-CaM PPI inh 14 and Pf apPOL block 7.
For CCCc1nc2cccnc2n1C1CCN(C(=O)Nc2ccccc2)C1 (stereo unspecified) the results were mHTT-CaM PPI inh 2 and Pf apPOL block -2.
